From ChEMBL document CHEMBL4513216, “Probing the Open Global Health Chemical Diversity Library for Multistage-Active Starting Points for Next-Generation Antimalarials” (ACS Infect Dis, 2020)
Out of some 68,000 compounds screened, about 2,700 (4%) showed an effect of 50% or more. The list comes from a sample in which strong results are over-represented; it also holds similar structures and randomly drawn compounds.

System: Plasmodium berghei
Assay: Screen against P. berghei liver stage (PbLuc), transformed with Luciferase, at 2uM
Format: functional, HepG2
Conditions: tested at 2 uM

SMILES	INHIBITION [%]
CCCc1noc(CNc2ccc(C(=O)N3CCCC3)cc2C)n1	-11.2
O=C(N[C@@H]1CN[C@H]2CCCO[C@H]21)c1cccnc1	33.69
Cc1cc(C(=O)Nc2cc(C3CC3)n[nH]2)c2c(C)nn(C)c2n1	40.99
O=C(CC1CCCCC1)N1CCC(c2ncc3c(n2)CCNC3)CC1	6.4
CCn1c(CC2CCN(S(=O)(=O)N3CCCCC3)CC2)nn(C)c1=O	50.41
Cc1ccc2nc(C(=O)N3CCCC[C@]4(C)NC(=O)CCC[C@H]34)cn2c1	55.74
CCOCCN1CCN(Cc2cccc(C(=O)N(C)C)c2)CC1	10.62
Cc1nc(C)c(S(=O)(=O)NC(=O)c2ccsc2)s1	68.08
Cc1cccc(C(=O)Nc2ccc(OC3CCN(C)CC3)cc2)c1	11.63
CN(C)c1ccc(C(CNS(=O)(=O)c2cccs2)N2CCCC2)cc1 (centres undefined)	14.19
COc1ccc(S(=O)(=O)NC(=O)COC2CCCC2)cc1	-43.47
COCCN1CC(Nc2nc(C3CCCC3)nc3c2cnn3C)CC1=O (centres undefined)	40.4
CC(C)c1nnc(NC(=O)C2CSCN2C(=O)C2CCC2)s1 (centres undefined)	-52.32
CCc1ocnc1C(=O)N1CCCC1c1noc(C2CC2)n1 (centres undefined)	43.85
Cc1cccc(-c2noc(CN3CC(n4cccn4)C3)n2)c1	-15.28
CCOc1ccc(CC(=O)Nc2cnccc2SCCCO)cc1	-15.31
COCCc1noc(CNC(=O)C2CC(=O)N(C(C)(C)C)C2)n1 (centres undefined)	-28.97
CC(C)n1cnnc1C1CCCN(S(=O)(=O)CCCF)C1 (centres undefined)	-33.29
CC(C)OCc1ncn2c1CN(CC1CC1)CCC2	-13.31
CN(Cc1ccc(Cl)s1)C(=O)COc1cccc(C(N)=O)c1	34.61
CC(C)(CNC(=O)Nc1ccc(S(=O)(=O)C(F)F)cc1)N1CCOCC1	53.63
OCC1(O)CCN(Cc2ccc(C3CCCCO3)o2)CC1 (centres undefined)	61.27
Cc1nc(CC(=O)N2CCCC(n3ccnc3C(C)C)C2)cs1 (centres undefined)	66.2
c1csc(-c2nc(CNCCn3cccn3)cs2)c1	4.18
Cc1cc(NCCC(=O)NC2CCCC2)nc(-c2ccncc2)n1	-82.36
COc1ccc(CCN2C(=O)O[C@@H]3CN(C4CCOCC4)C[C@@H]32)cc1	1.42

SMILES	INHIBITION [%]
Cc1nc(N2CCCC2)nc2c1CCN(C(=O)NC1CCCC1)CC2	40.28
CN(C)c1ccc(C(=O)N2CCCN(Cc3cscn3)CC2)nn1	-11.33
CCC(=O)NCc1cc(Br)ccc1OC(F)F	43.8
CNC(=O)[C@@H](c1ccccc1OC)N1CCC[C@H]1C(=O)N1CC[C@@H](O)C1	50.91
CC(C)c1ncc2c(n1)CN(Cc1nc(Cc3ccccc3)no1)CC2	6.12
Cc1ccsc1CN(CCN(C)C)C(=O)C1=NNC(=O)CC1	-1.87
CN(CCCOc1ccc(F)cc1)S(=O)(=O)c1cnn(C)c1	-6.65
O=C(N[C@@H]1CCC[C@@H](N2CCCC2)[C@@H]1O)c1cc2ccccc2[nH]1	14.49
Cc1cccnc1NC(=O)N(CCO)Cc1ccsc1	36.95
CN(C)CC1(O)CCN(C(=O)c2ccc(-n3cnnc3)cc2Cl)C1 (centres undefined)	21
Cc1ccc(C2COCCN2C(=O)c2ccsc2)o1 (centres undefined)	16.01
Fc1ccccc1C1(CNC2CCOC3(CCOCC3)C2)CCCC1 (centres undefined)	-27.61
COc1ccccc1C1(CNc2ncc(S(N)(=O)=O)s2)CC1	7.67
Cc1ccc(CNC(=O)CCNS(C)(=O)=O)cc1	13.36
Cc1cc(S(=O)(=O)N2CC[C@@H](O)C2)c(Cl)cc1F	-54.78
CC1(C)Oc2ccc(NC(=O)c3ccc(=O)[nH]n3)cc2O1	10.43
CCN(Cc1nnsc1Cl)C(C)c1ccc(C#N)cc1 (centres undefined)	56.49
c1cnc(-c2noc(C3CN(Cc4ccsc4)C3)n2)cn1	5.39
Cc1ccc(C(=O)NCCN2CCOCC2)cc1N(C)S(C)(=O)=O	70.2
Cc1ccnn1CCC(=O)N1CCN(C2CCc3ccccc3C2)CC1 (centres undefined)	14.13
Cc1ncccc1OC1(C(=O)NCCNc2ccccc2)CCNCC1	-25.28
CC1CCN(C(=O)[C@@H]2CC[C@@H]3[C@@H](CCN3c3ncc(F)cn3)O2)CC1	3.63
CC(Cn1cccn1)NC(=O)NCCCN1CCCCCC1=O (centres undefined)	48.37
O=C(c1ccccn1)N1C[C@H]2CC[C@@H](C1)N(C(=O)CCN1CCCC1)C2	-49.63
O=C(c1cc(=O)n(-c2ccccc2)[nH]1)N1CCOCC(O)C1 (centres undefined)	4.12
CN(C)C(CNCc1nc(-c2ccsc2)no1)c1ccsc1 (centres undefined)	6.82

SMILES	INHIBITION [%]
Cc1n[nH]cc1C(=O)NCc1cccnc1N1CCc2ccccc2C1	18.63
Cc1csc(N2CCN(Cc3cscn3)CC2C)n1 (centres undefined)	-7.32
COc1ncnc2c1CCN(C(=O)NCc1cccnc1)CC2	46.02
COCCn1cncc1CN1CCCC(C(=O)Cc2ccccc2)C1 (centres undefined)	58.09
CCCn1nc2c(cc1=O)CN(Cc1c(C)noc1C)CC2	44.37
CS(=O)(=O)NCCNC(=O)NC1(c2ccc(F)cc2)CCCC1	52.3
COc1ccc(F)cc1-c1ccccc1CC1(C(=O)O)CCOCC1	53.95
N#Cc1ncn(CCC(=O)Nc2ccc(Cl)cc2F)n1	5.52
Cc1cc(C(=O)N2CCC3(CCNCC3)CC2)c2cccc(C)c2n1	-26.08
CS(=O)(=O)NCCCNC(=O)c1cccc(-n2cccc2)c1	30.31
Cc1cccc2nc(CN3CCCC3Cn3cncn3)cn12 (centres undefined)	78.28
Cn1cnnc1SCC(=O)N1C[C@@H]2CC[C@H]1CN(Cc1cccnc1)C2	12.74
C[C@@H]1CN(C(=O)CCc2cnn(C)c2)C[C@@]1(O)C1CCC1	11.33
O=C1NCC2(CCCN(C(=O)c3ccc4c(c3)CCCO4)CC2)O1 (centres undefined)	26.74
COc1cc(C)c(S(=O)(=O)CC(=O)N(C)C(C)C)cc1OC	10.72
C=C(C)COc1cccc(C(=O)N(CC)Cc2noc(C)n2)c1	76.82
CSCc1noc(CN2CC(Cc3ccccc3)CC2=O)n1 (centres undefined)	6.75
CN1CCN(c2ncnc3c2CCN(C(=O)c2cccn2C)CC3)CC1	-4.99
CN(C)c1ncccc1CNc1cc(N2CCCC2CO)ncn1 (centres undefined)	-1.02
COC(=O)c1ccc(S(=O)(=O)N2CCCn3ncnc32)s1	59.68
Cc1cnc(CN2CCCC(c3cc(C)[nH]n3)C2)cn1 (centres undefined)	43
CNc1nc2c(s1)C(c1ccccc1F)CC(=O)N2 (centres undefined)	-37.62
COc1cccc(OCC2CCCN(C(=O)CCn3ccnc3)C2)c1 (centres undefined)	50.59
CSc1ccc(CN(C)Cc2noc(C(C)(C)C)n2)cc1	21.28
CC(C)Oc1cc(N2CCC(C(N)=O)CC2)nc(N)n1	54.41
CN(CC(=O)NCCC#N)C(c1ccccc1)c1ccccc1	21.71

SMILES	INHIBITION [%]
COc1cncc(-n2ccnc2-c2ccc(C(=O)O)s2)c1	48.58
CCOc1ccccc1C(=O)NC(CC(=O)O)c1cccs1 (centres undefined)	-23.34
O=C(NCC1CC1)C1CCC2(CN(C(=O)c3ccno3)C2)O1 (centres undefined)	-33.57
Cc1cnn(CC2CN(Cc3cccc(C(=O)N(C)C)c3)CCO2)c1 (centres undefined)	18.46
O=C(Cc1ccsc1)N1CCC(Cn2cc(CCO)nn2)CC1	12.57
O=C(CCCc1nnc(-c2ccccc2)o1)N1CCN(C2CC2)CC1	21.64
O=C(O)c1csc(S(=O)(=O)Nc2c(F)cccc2-n2cccn2)c1	-51.5
c1ccc(C2CCN(c3ncnc4c3CCNC4)CC2)cc1	-3.14
Cc1cc(C)cc(N(C)S(=O)(=O)c2cc3c(c(C(=O)O)c2)OCCO3)c1	34.46
Cc1nc(C2CCCN(C(=O)c3ccc(OCC4CC4)nc3)C2)no1 (centres undefined)	28.65
c1cc(-c2cnc(C3CCNCC3)cn2)n[nH]1	66.18
CN(C)C[C@@H]1CN(C(=O)c2cc(-c3ccccc3)n[nH]2)C[C@@H]1CO	-40.44
COCCNc1nc2c(c(N3CCn4nc(C)cc4C3)n1)CCNCC2	51.19
CCc1ccc(CN(C)C(=O)c2cnc3c(c2)nc(N)n3CC)nc1	17.5
Cc1cc(N(C)C)nc(N2CCN(Cc3nccn3C)CC2)n1	50.61
Cc1ncc2c(n1)CN(CC(=O)Nc1cc(C)on1)CC2	31.57
CN(C)C(=O)COCC1CN(Cc2ccsc2)Cc2nccn2C1 (centres undefined)	15.44
CC(C)OCc1cccc(NC(=O)N(C)Cc2ncnn2C)c1	31.51
O=C(NCc1ccccn1)c1cncc(C2CCCN2)n1 (centres undefined)	20.28
COCc1cccc(NC(=O)NCCCN(C)S(C)(=O)=O)c1	30.98
CNc1cncc(C2CCCN2c2cc(C)ncn2)n1 (centres undefined)	5.15
O=C(c1ccc(Br)o1)N1CCN(Cc2ccc(F)cc2)CC1	10.22
CCn1cc(CNc2ccc(F)c(F)c2)cn1	-11.55
CC(C)N(C)Cc1cncc2c1CCN(Cc1ccoc1)C2	1.81
Cc1n[nH]c2c1C(c1cnn(C)c1)SCC(=O)N2 (centres undefined)	73.96
CN1[C@@H](C(=O)NCC2CC2)C[C@H]2CN(Cc3ccsc3)C[C@H]21	1.29
